The entries come from a sample that favours hits as a whole.
TbPYK inhibitor: T. brucei pyruvate kinase inhibition | TbPYK enzyme, Kinase-Glo Plus ATP luminescence, 45 min | actives 0.12% (n = 410,000) | Potency, µM (highest dose often 76.8 µM), actives largely listed as inhibitors; further: nearly all actives have a fitted effect of over 50% in size
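Enzyme and substrate buffer are dispensed first and compound is pin-transferred. ADP at 130 uM final then starts the reaction, which runs 45 min at room temperature. Detection reagent is added for 10 min before luminescence is imaged.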
FBPA Giardia inh: inhibitors of Giardia lamblia fructose-1,6-bisphosphate aldolase; Potency, µM (doses to about 59.6 µM), usual class: inhibitors; A8B2U2; AID 2451; purified Giardia FBPA; actives 0.71% (n = 290,000); further: nearly all actives have a fitted effect of over 55% in size
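40 nM FBPA preincubated 10 min at RT with compound (up to 57.5 uM final), then substrate plus GAPDH/TPI/NAD/arsenate coupling and diaphorase/resazurin added. Fluorescence read after 20 min at RT, 525/598 nm.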
Cycloheximide cs: counter-screen hit for Shiga toxin inhibitors, cycloheximide | cell reporter, cycloheximide protein synthesis inhibition counterscreen | max response, % | actives 12% (n = 300,000); in the data active means max response mostly above about 13%, no sharp cut-off; inactive means mostly below about 14%; further: read at 38.3 µM for the half of the compounds with a filed dose
Sm TGR inh: S. mansoni TGR enzyme inhibition. Potency, µM (highest dose often 114 µM), usual class: inhibitors. actives 3% (n = 360,000). purified TGR, DTNB reduction, TNB absorbance 405 nm. AID 485364. Q962Y6; further: nearly all actives have a fitted effect of over 60% in size
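First, TGR (20 nM dispensed) and NADPH were mixed with compound. Second, a 15 min room-temperature incubation followed. Third, further NADPH and then DTNB were added to start the reaction. Finally, TNB absorbance was monitored kinetically.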
Shiga toxin inh: Shiga toxin inhibition; Vero cells, Shiga toxin protein synthesis inhibition reporter; inhibition, % at 38.7 µM; actives 9.2% (n = 290,000); AID 2315; in the data active means inhibition mostly above about 28%, no sharp cut-off; inactive means mostly below about 43%
LmPK inh: blocks Leishmania mexicana pyruvate kinase activity | actives 0.37% (n = 290,000) | purified LmPK, Kinase-Glo ATP luminescence, 1 h | Potency, µM (top dose mostly 57.5 µM), actives largely listed as inhibitors
Target sequence (Q27686 whole entry, looked up): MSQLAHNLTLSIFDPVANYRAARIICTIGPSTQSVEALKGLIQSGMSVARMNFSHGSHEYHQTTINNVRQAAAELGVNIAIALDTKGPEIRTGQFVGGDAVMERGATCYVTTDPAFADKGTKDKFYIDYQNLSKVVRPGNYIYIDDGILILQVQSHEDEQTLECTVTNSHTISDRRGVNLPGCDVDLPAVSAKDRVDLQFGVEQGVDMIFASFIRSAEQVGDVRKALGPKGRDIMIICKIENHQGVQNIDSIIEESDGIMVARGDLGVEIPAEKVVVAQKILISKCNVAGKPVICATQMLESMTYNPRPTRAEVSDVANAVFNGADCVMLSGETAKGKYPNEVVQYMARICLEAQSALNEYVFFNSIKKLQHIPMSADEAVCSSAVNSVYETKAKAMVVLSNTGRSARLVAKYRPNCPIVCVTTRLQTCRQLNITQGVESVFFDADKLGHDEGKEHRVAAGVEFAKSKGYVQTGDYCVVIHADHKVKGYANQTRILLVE
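qHTS format; LmPK 0.1 nM; substrates PEP 0.5 mM and ADP 0.1 mM. One-hour room-temperature incubation, then coupled luciferase luminescence; 0.5 nM enzyme wells mark activation.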
Numbers stand for hits; - = inactive; ? = inconclusive; . = no result shown; + = active, no number; ! = a repeat was not active; [ ] = remark or other dose. Unless noted, the call rests on the fitted dose curve; in most records, active means well fitted curve in the direction sought with a large enough effect; inconclusive means small, poorly fitted or top-dose-only effect, or another doubt; inactive means no such curve, though single readings can be large; an effect the other way counts as inactive or inconclusive.

SMILES	TbPYK inhibitor	FBPA Giardia inh	Cycloheximide cs	Sm TGR inh	Shiga toxin inh	LmPK inh
CC(=O)c1cccc(NS(=O)(=O)c2cccc(S(=O)(=O)c3ccc(Br)cc3)c2)c1	-	.	.	12.6µM	.	.
COC/C=C/C1=CC2=CC(=O)C(C)(OC(=O)c3cnc4ccccc4n3)C(=O)C2=CN1Cc1ccc2c(c1)OCO2 (configuration not stated)	.	?	.	.	.	-[11.5 µM]
N#CC(C(=S)Nc1ccccc1)c1nc2ccccc2[nH]1 (configuration not stated)	-	-	19	-	-	-
CCOC(=O)/C(C#N)=C/c1ccc(SC)cc1	-	-	-	-	-	-
CC(C)C(=O)Nc1ccc2nn(-c3ccccc3)nc2c1	-	-	39	.	103	-
C=CCN1c2ccccc2[C@]23C[C@@H](C(=O)OC)N(S(=O)(=O)c4ccc5c(c4)OCCN5C)C2=NC(C(=O)OC)=C(C(=O)OC)[C@H]13	.	-[12.9 µM]	.	.	.	-[11.5 µM]
COC(=O)c1ccc(OCCOCCOc2cccc3ccc(C)nc23)cc1	-	-	-	-	-	-
CC(=O)c1c(O)cccc1O	.	-	-	.	-	.
Cc1ccc(/C=C/C(=O)NCc2ccco2)o1	.	-	-	13µM	-	-
CC(=O)Nc1ccc2c(c1)ncn2C1CCCCC1	-	.	.	.	.	.
Cc1ccc(NC(=O)CSc2nnc3ccccn23)c(Cl)c1	-	.	.	.	.	.
CCn1c2ccccc2c2n[nH]c(=S)nc21	-	-	-	-	-	-
O=C(N/N=C/c1cccc(OC(=O)c2cccc(Br)c2)c1)c1ccncc1	-	-	-	?	-	-
Cc1nc(SCc2ccccc2C)n[nH]1	-	-	19	-	+	-
S=C1NNC2(CC3CC2C2CCCC32)NN1 (configuration not stated)	-	?	16	-	-	-
CC(=O)c1cccc(NC(=O)C(C)OC(=O)CCC2CCCCC2)c1 (configuration not stated)	-	.	.	-	.	.
O=C(N=C1c2ccccc2CN1c1ccc(F)c(F)c1)c1cccnc1	-	-	29	45µM	-	-
Nc1nc(C(=O)N2CCOCC2)nn1S(=O)(=O)c1ccc(Cl)cc1	-	-	-	-	-	-
O=C(NCc1cccnc1)Nc1cccc(F)c1	-	-	-	-	-	-
CCN(CC)CC(O)Cn1c(-c2cccc(Cl)c2)nc2cc(C)c(C)cc21 (configuration not stated)	-	-	23.9	-	45.1	-
Fc1ccc(/C=N/NC(=S)Nc2ccc(Cl)cc2)cc1F	-	-	21.9	-	-	-
O=c1c2ccccc2ncn1Cc1ccc(Cl)cc1	-	-	-	-	-	-
CCN(CCCNC(=O)c1nn(-c2ccc(OC)c(Cl)c2)c(=O)c2c1c1ccccc1n2C)c1ccccc1	-	.	.	-	.	.
Clc1ccc(OCC#CCN2CCCCCC2)cc1	-	-	-	?	46.9	-
COc1ccc(/C=C/c2ccccc2)cc1C1C2C=CCCC2(C)C(=O)N1Cc1ccccc1 (configuration not stated)	.	-	49	.	115	.
SMILES	TbPYK inhibitor	FBPA Giardia inh	Cycloheximide cs	Sm TGR inh	Shiga toxin inh	LmPK inh
COc1cccc(-c2cc(C(=O)N3CCCc4ccccc43)no2)c1	-	-	28	-	46	-
COC(=O)c1ccc(Sc2ccc(C)cc2)c(N)c1	-	-	57.0	-	57.2	-
CC1(C(=O)Nc2cnc3ccccc3c2)CCN1Cc1ccc2ccccc2c1 (configuration not stated)	-	.	.	.	.	.
Nc1nonc1-n1nnc(C(=O)N/N=C/C=C/c2ccccc2)c1CSC1=NCCS1	-	-	17	-	43	-
CCc1ccc(O)c(C(=O)c2cnc3cc(-c4ccc(C)cc4)nn3c2)c1	-	.	.	-	.	.
COc1ccc(C2=C(C)C(N3CCC(C(=O)NCc4ccco4)CC3)=NS2(=O)=O)cc1	-	.	.	-	.	.
CCCOc1ccc(C2C(=O)N(C3CCCCCC3)CC(=O)N2C(C)C)cc1OC (configuration not stated)	-	.	.	-	.	.
O=C(CCOc1ccccc1)Nc1ccc(Br)cc1	-	-	38	-	57	-
O=c1c2ccccc2ncn1-c1ccc(Cl)cc1	-	-	29	-	42!	-
Nc1nonc1-n1nnc(C(=O)N/N=C/c2ccc(OCc3ccccc3)cc2)c1COc1ccc(F)cc1	-	-	-	-	-	-
CCOc1ccc(/C=N/NC(=O)c2cc(-c3ccco3)nc3ccccc23)cc1	-	-	47	-	103	-

Screening data from PubChem.
